# Results as given in PubChem BioAssay AID1159580 (chemical genetic matrix, 2015).
# Several values for one entry are separate records, joined by “and”; a condition that tells them apart may be missing. Equal entries are not always repeated. Hit rate of the full screen: of about 5,500 compounds, about 2,000 (36%) were called active. Inconclusive results (about 18%) are left out. Cut-off read from the data, not from the text of the source: active = normalized growth mostly below about 0.91 (no sharp cut-off); inconclusive = no clear call, values can overlap the other calls; inactive = mostly above about 0.92. The list shows a part of the results. A structure can be active in one record and inactive in another.
# Experiment: chemical genetic growth profiling, strain panel (AID 1159580);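 note: tested at 20 µM; growth read once vehicle control cultures reached saturation at 30 °C; 1 = growth at the plate median or of vehicle wells; lower values mean less growth of the strain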
# Details: growth OD
smiles,measurement,setting,value
Fc1ccc(C(c2ccc(F)cc2)N2CCN(C/C=C/c3ccccc3)CC2)cc1,normalized growth,"S. cerevisiae deletion strains, locus YJR075W, strain HOC1, stronger effect = lower value",0.952 (inactive)
same,normalized growth,"S. cerevisiae deletion strains, locus YKL009W, strain mrt4, stronger effect = lower value",0.965 (inactive)
same,normalized growth,"S. cerevisiae deletion strains, locus YKL068W, stronger effect = lower value",0.982 (inactive)
same,normalized growth,"S. cerevisiae deletion strains, locus YKL085W, strain MDH1 (second series), stronger effect = lower value",0.974 (inactive)
same,normalized growth,"S. cerevisiae deletion strains, locus YKL085W, strain MDH1, stronger effect = lower value",0.974 (inactive)
same,normalized growth,"S. cerevisiae deletion strains, locus YKL160W, strain elf1, stronger effect = lower value",0.168 (active)
same,normalized growth,"S. cerevisiae deletion strains, locus YKL190W, strain CNB1, stronger effect = lower value",0.974 (inactive)
same,normalized growth,"S. cerevisiae deletion strains, locus YKR001C, strain vps1, stronger effect = lower value",0.972 (inactive)
same,normalized growth,"S. cerevisiae deletion strains, locus YKR026C, strain gcn3, stronger effect = lower value",0.412 (active)
same,normalized growth,"S. cerevisiae deletion strains, locus YKR091W, strain srl3, stronger effect = lower value",0.444 (active)
same,normalized growth,"S. cerevisiae deletion strains, locus YLL001W, strain dnm1, stronger effect = lower value",0.293 (active)
same,normalized growth,"S. cerevisiae deletion strains, locus YLL026W, stronger effect = lower value",0.257 (active)
same,normalized growth,"S. cerevisiae deletion strains, locus YLL041C, strain sdh2, stronger effect = lower value",0.41 (active)
same,normalized growth,"S. cerevisiae deletion strains, locus YLR027C, strain aat2, stronger effect = lower value",0.306 (active)
same,normalized growth,"S. cerevisiae deletion strains, locus YLR039C, strain RIC1, stronger effect = lower value",1.36 [resistant] (active)
same,normalized growth,"S. cerevisiae deletion strains, locus YLR058C, strain SHM2, stronger effect = lower value",0.981 (inactive)
same,normalized growth,"S. cerevisiae deletion strains, locus YLR102C, strain apc9, stronger effect = lower value",0.988 (inactive)
same,normalized growth,"S. cerevisiae deletion strains, locus YLR113W, strain HOG1, stronger effect = lower value",0.963 (inactive)
same,normalized growth,"S. cerevisiae deletion strains, locus YLR221C, strain rsa3, stronger effect = lower value",0.18 (active)
same,normalized growth,"S. cerevisiae deletion strains, locus YLR258W, strain gsy2, stronger effect = lower value",0.32 (active)
same,normalized growth,"S. cerevisiae deletion strains, locus YLR262C, strain YPT6 (second series), stronger effect = lower value",0.749 (active)
same,normalized growth,"S. cerevisiae deletion strains, locus YLR262C, strain YPT6, stronger effect = lower value",1.34 (inactive)
same,normalized growth,"S. cerevisiae deletion strains, locus YLR268W, strain sec22, stronger effect = lower value",0.933 (inactive)
same,normalized growth,"S. cerevisiae deletion strains, locus YLR320W, strain mms22, stronger effect = lower value",0.137 (active)
same,normalized growth,"S. cerevisiae deletion strains, locus YLR330W, strain CHS5, stronger effect = lower value",0.988 (inactive)
same,normalized growth,"S. cerevisiae deletion strains, locus YLR342W, strain FKS1 (second series), stronger effect = lower value",0.981 (inactive)
same,normalized growth,"S. cerevisiae deletion strains, locus YLR342W, strain FKS1, stronger effect = lower value",0.25 (active)
same,normalized growth,"S. cerevisiae deletion strains, locus YLR357W, strain rsc2, stronger effect = lower value",0.544 (active)
same,normalized growth,"S. cerevisiae deletion strains, locus YLR370C, strain arc18, stronger effect = lower value",0.226 (active)
same,normalized growth,"S. cerevisiae deletion strains, locus YLR371W, strain rom2, stronger effect = lower value",0.969 (inactive)
same,normalized growth,"S. cerevisiae deletion strains, locus YLR384C, strain iki3, stronger effect = lower value",0.957 (inactive)
same,normalized growth,"S. cerevisiae deletion strains, locus YLR418C, strain cdc73, stronger effect = lower value",0.993 (inactive)
same,normalized growth,"S. cerevisiae deletion strains, locus YML016C, strain PPZ1, stronger effect = lower value",0.992 (inactive)
same,normalized growth,"S. cerevisiae deletion strains, locus YML032C, strain rad52, stronger effect = lower value",0.948 (inactive)
same,normalized growth,"S. cerevisiae deletion strains, locus YML120C, strain ndi1, stronger effect = lower value",0.24 (active)
same,normalized growth,"S. cerevisiae deletion strains, locus YML124C, strain tub3, stronger effect = lower value",0.991 (inactive)
same,normalized growth,"S. cerevisiae deletion strains, locus YMR058W, strain fet3, stronger effect = lower value",0.266 (active)
same,normalized growth,"S. cerevisiae deletion strains, locus YMR078C, strain ctf18, stronger effect = lower value",0.966 (inactive)
same,normalized growth,"S. cerevisiae deletion strains, locus YMR125W, strain sto1, stronger effect = lower value",0.17 (active)
same,normalized growth,"S. cerevisiae deletion strains, locus YMR129W, stronger effect = lower value",0.222 (active)
same,normalized growth,"S. cerevisiae deletion strains, locus YMR205C, strain PFK2, stronger effect = lower value",0.332 (active)
same,normalized growth,"S. cerevisiae deletion strains, locus YMR223W, strain ubp8, stronger effect = lower value",0.988 (inactive)
same,normalized growth,"S. cerevisiae deletion strains, locus YMR231W, strain pep5, stronger effect = lower value",0.794 (active)
same,normalized growth,"S. cerevisiae deletion strains, locus YMR263W, strain SAP30, stronger effect = lower value",0.968 (inactive)
same,normalized growth,"S. cerevisiae deletion strains, locus YMR307W, strain GAS1, stronger effect = lower value",1.28 (inactive) and 0.996 (inactive)
same,normalized growth,"S. cerevisiae deletion strains, locus YNL067W, strain RPL9B, stronger effect = lower value",0.964 (inactive)
same,normalized growth,"S. cerevisiae deletion strains, locus YNL071W, strain lat1, stronger effect = lower value",0.119 (active)
same,normalized growth,"S. cerevisiae deletion strains, locus YNL128W, strain TEP1, stronger effect = lower value",0.969 (inactive)
same,normalized growth,"S. cerevisiae deletion strains, locus YNL153C, strain GIM3, stronger effect = lower value",0.959 (inactive) and 0.788 (active)
same,normalized growth,"S. cerevisiae deletion strains, locus YNL183C, strain NPR1, stronger effect = lower value",0.927 (inactive)
same,normalized growth,"S. cerevisiae deletion strains, locus YNL197C, strain WHI3, stronger effect = lower value",1.08 (inactive)
same,normalized growth,"S. cerevisiae deletion strains, locus YNL209W, strain ssb2, stronger effect = lower value",0.573 (active)
same,normalized growth,"S. cerevisiae deletion strains, locus YNL233W, strain BNI4, stronger effect = lower value",0.981 (inactive)
same,normalized growth,"S. cerevisiae deletion strains, locus YNL248C, strain rpa49, stronger effect = lower value",0.227 (active)
same,normalized growth,"S. cerevisiae deletion strains, locus YNL250W, strain rad50, stronger effect = lower value",0.992 (inactive)
same,normalized growth,"S. cerevisiae deletion strains, locus YNL271C, strain bni1, stronger effect = lower value",0.984 (inactive)
same,normalized growth,"S. cerevisiae deletion strains, locus YNL298W, strain CLA4, stronger effect = lower value",0.99 (inactive)
same,normalized growth,"S. cerevisiae deletion strains, locus YNL307C, strain MCK1, stronger effect = lower value",0.992 (inactive)
same,normalized growth,"S. cerevisiae deletion strains, locus YNL322C, strain KRE1 (second series), stronger effect = lower value",0.244 (active)
same,normalized growth,"S. cerevisiae deletion strains, locus YNL322C, strain KRE1, stronger effect = lower value",0.989 (inactive) and 0.962 (inactive)
same,normalized growth,"S. cerevisiae deletion strains, locus YNR049C, strain mso1, stronger effect = lower value",0.334 (active)
same,normalized growth,"S. cerevisiae deletion strains, locus YNR052C, strain pop2, stronger effect = lower value",0.933 (inactive)
same,normalized growth,"S. cerevisiae deletion strains, locus YOL006C, strain TOP1, stronger effect = lower value",0.81 (inactive)
same,normalized growth,"S. cerevisiae deletion strains, locus YOL012C, strain htz1",1.09 (inactive)
same,normalized growth,"S. cerevisiae deletion strains, locus YOL147C, strain pex11, stronger effect = lower value",0.984 (inactive)
same,normalized growth,"S. cerevisiae deletion strains, locus YOR001W, strain rrp6, stronger effect = lower value",0.314 (active)
same,normalized growth,"S. cerevisiae deletion strains, locus YOR061W, strain CKA2, stronger effect = lower value",0.982 (inactive)
same,normalized growth,"S. cerevisiae deletion strains, locus YOR069W, strain VPS5, stronger effect = lower value",0.995 (inactive)
same,normalized growth,"S. cerevisiae deletion strains, locus YOR070C, strain gyp1, stronger effect = lower value",0.126 (active)
same,normalized growth,"S. cerevisiae deletion strains, locus YOR080W, strain dia2, stronger effect = lower value",0.423 (active)
same,normalized growth,"S. cerevisiae deletion strains, locus YOR083W, strain WHI5 (second series), stronger effect = lower value",1.05 (inactive)
same,normalized growth,"S. cerevisiae deletion strains, locus YOR083W, strain WHI5, stronger effect = lower value",0.36 (active)
same,normalized growth,"S. cerevisiae deletion strains, locus YOR106W, strain vam3, stronger effect = lower value",0.33 (active)
same,normalized growth,"S. cerevisiae deletion strains, locus YOR136W, strain idh2, stronger effect = lower value",0.989 (inactive)
same,normalized growth,"S. cerevisiae deletion strains, locus YOR144C, strain elg1, stronger effect = lower value",0.982 (inactive)
same,normalized growth,"S. cerevisiae deletion strains, locus YOR184W, strain ser1, stronger effect = lower value",1.03 (inactive)
same,normalized growth,"S. cerevisiae deletion strains, locus YOR231W, strain MKK1, stronger effect = lower value",1 (inactive)
same,normalized growth,"S. cerevisiae deletion strains, locus YOR265W, strain rbl2, stronger effect = lower value",0.251 (active)
same,normalized growth,"S. cerevisiae deletion strains, locus YOR270C, strain vph1, stronger effect = lower value",0.156 (active)
same,normalized growth,"S. cerevisiae deletion strains, locus YOR290C, strain snf2, stronger effect = lower value",0.245 (active)
same,normalized growth,"S. cerevisiae deletion strains, locus YOR316C, strain cot1, stronger effect = lower value",0.967 (inactive)
same,normalized growth,"S. cerevisiae deletion strains, locus YPL051W, strain arl3, stronger effect = lower value",0.474 (active)
same,normalized growth,"S. cerevisiae deletion strains, locus YPL055C, strain LGE1, stronger effect = lower value",0.96 (inactive)
same,normalized growth,"S. cerevisiae deletion strains, locus YPL078C, strain atp4, stronger effect = lower value",0.316 (active)
same,normalized growth,"S. cerevisiae deletion strains, locus YPL106C, strain sse1, stronger effect = lower value",0.223 (active)
same,normalized growth,"S. cerevisiae deletion strains, locus YPL240C, strain hsp82, stronger effect = lower value",0.338 (active)
same,normalized growth,"S. cerevisiae deletion strains, locus YPL241C, strain CIN2, stronger effect = lower value",0.981 (inactive)
same,normalized growth,"S. cerevisiae deletion strains, locus YPL256C, strain CLN2, stronger effect = lower value",0.97 (inactive)
same,normalized growth,"S. cerevisiae deletion strains, locus YPR119W, strain clb2, stronger effect = lower value",0.979 (inactive)
same,normalized growth,"S. cerevisiae deletion strains, locus YPR141C, strain kar3, stronger effect = lower value",0.999 (inactive)
same,normalized growth,"S. cerevisiae deletion strains, locus YPR163C, strain tif3, stronger effect = lower value",0.959 (inactive)
same,normalized growth,"S. cerevisiae deletion strains, locus YPR167C, strain met16, stronger effect = lower value",0.964 (inactive)
same,normalized growth,"S. cerevisiae deletion strains, strain wtn01, stronger effect = lower value",0.957 (inactive)
same,normalized growth,"S. cerevisiae strains, strain wild type, stronger effect = lower value",0.984 (inactive)
